29 compounds from PubChem BioAssay can be followed below.

Molecules are shown by their SMILES. Several values for one entry are separate records, joined by “and”; a condition that tells them apart may be missing. Identical values can stand only once. Records with an inconclusive call do not appear. A structure can be active in one record and inactive in another. Activity calls are given as the source filed them. Unless noted, cut-off not given; nearly all actives show AC50 up to about 26 µM.

A short description of the first test: liver-stage malaria parasite growth inhibition, primary screen, cell-based, HepG2, luciferase luminescence, HepG2 viability (AID 624349; in the data active means parasite load remaining mostly below about 12%, no sharp cut-off; inactive means mostly above about 10%;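 further: 100% = mean of DMSO negative control wells on the same plate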). Conditions: P. berghei liver stage in HepG2, luciferase luminescence, concentration not given here; parasite load remaining: stronger effect = lower value; viability: measured here: HepG2 viability without parasites.
Take `N#Cc1c(NC(=O)c2cccc3ccccc23)sc2c1CCCC2`: the viability was found to be 98% and the parasite load remaining was 47.8% (inactive). On the same counts, the results for `Nc1nc(Nc2ccc(S(N)(=O)=O)cc2)nn1C(=O)c1c(F)cccc1F` are 170% and 42.7% (inactive).

In the case of `COc1cc2nccc(Oc3ccc(NC(=O)Nc4cc(C)on4)c(Cl)c3)c2cc1OC`, the parasite load remaining is 25.6% (inactive) and the viability is 70.1%.

A further test can be described thus: kinase inhibitors against Plasmodium liver-stage infection, cell-based, known kinase inhibitor set, luminescence, hepatoma host viability (AID 624392; call rule not given here;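 further: infected cells incubated roughly two days before readout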). Particulars: Plasmodium liver stage in hepatoma cells, luciferase luminescence, concentration not given here; liver cell % of control: measured here: host liver cell viability; parasite % of control: stronger effect = lower value.
For the compound `N#Cc1c(NC(=O)c2cccc3ccccc23)sc2c1CCCC2`, the parasite % of control was 217% (inactive) and the liver cell % of control turned out to be 69%.

As to `Nc1nc(Nc2ccc(S(N)(=O)=O)cc2)nn1C(=O)c1c(F)cccc1F`, the liver cell % of control was 60.7% and 62.5% and 90.9%; the parasite % of control was 8.09% (inactive) and 28.9% (inactive) and 97.5% (inactive). As for `Cc1ccc(F)c(NC(=O)Nc2ccc(-c3cccc4[nH]nc(N)c34)cc2)c1`, the liver cell % of control was 57% and 72.1% and 102%; the parasite % of control is 112% (inactive) and 141% (inactive) and 35.1% (inactive).

On to `N#CCNC(=O)c1ccc(-c2ccnc(Nc3ccc(N4CCOCC4)cc3)n2)cc1`, for which the liver cell % of control was 71.7% and 64% and 76%; the parasite % of control is 0.479% (inactive) and 0.449% (inactive) and 0.525% (active). For the compound `COC(=O)c1ccc2c(C(=Nc3ccc(N(C)C(=O)CN4CCN(C)CC4)cc3)c3ccccc3)c(O)[nH]c2c1`, the parasite % of control was 197% (inactive) and 560% (inactive) and 349% (inactive); the liver cell % of control was 156% and 81.4% and 93.4%.

The nature of another test: growth inhibition of DIPG glioma cells, dose response, cell-based, SU-DIPG-XVII, MIPE5.0, CellTiter-Glo, qHTS (AID 1347060).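 On AC50: cells exposed to compound for 48 hours before viability readout.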 Conditions: SU-DIPG-XVII viability, CellTiter-Glo ATP luminescence. For orientation: In ATP-based viability assays light output follows the ATP content of the culture.
With `O[C@@H](COc1cccc2ncccc12)CN1CCN(C2c3ccccc3[C@@H]3[C@H](c4ccccc42)C3(F)F)CC1` (stereo partly specified), the AC50 was 20.9 µM (active).

As for `NCc1c[nH]c(=S)n1[C@H]1CCc2c(F)cc(F)cc2C1`, the outcome was inactive. On to `C[C@H]1[C@H](O)O[C@@H]2O[C@@]3(C)CC[C@H]4[C@H](C)CC[C@@H]1[C@@]24OO3`, for which the AC50 was 2.95 µM (active).

Regarding `C#CCN(C)CC1=Cc2ccccc2Oc2ccccc21`, the compound was classed as inactive. As for `Cc1cc(Nc2cc(CN3CCOCC3)c3nc(C)c(Cc4ccc(Cl)cc4F)n3n2)n[nH]1`, the AC50 was 1.32 µM (active). As to `COc1cc(F)c(C(C)C)cc1-c1ccc(C(F)(F)F)cc1CN1C(=O)O[C@H](c2cc(C(F)(F)F)cc(C(F)(F)F)c2)[C@@H]1C`, the result was inactive. On the same count and under the same terms, the entry for `COc1cc(C(C)C)c(Oc2cnc(NC(CO)CO)nc2N)cc1I` is “inactive”. In the case of `CC1=C[C@@H]2[C@H]([C@@H](O)C[C@@]3(C)[C@H]2C[C@@H](C)[C@]3(O)C(=O)CO)[C@@]2(C)Cc3cnn(-c4ccccc4)c3C=C12`, the AC50 was 5.25 µM (active). Same read-out and setting: the figure for `CCN(CC)CCCCNc1ncc2c(n1)N(C)C(=O)N(c1c(Cl)c(OC)cc(OC)c1Cl)C2` is 0.59 µM (active).

With `COc1ccccc1[C@H](c1cccc2ccccc12)[C@@](C)(C#N)C(=O)N1CCC(c2cccc(C(F)(F)F)c2)CC1`, the compound was called inactive. Take `CC1(C)CNc2cc(NC(=O)c3cccnc3NCc3ccncc3)ccc21`: the AC50 was 20.9 µM (active). Still for that read-out and setting: to `O=C(Nc1ccccc1-c1cn2c(CN3CCNCC3)csc2n1)c1cnc2ccccc2n1` belongs 9.34 µM (active); to `COc1cc(C)c(Sc2cnc(NC(=O)c3ccc(CNC(C)C(C)C)cc3)s2)cc1C(=O)N1CCN(C(C)=O)CC1` (stereo unspecified), 14.8 µM (active); to `Cc1cnc(NC(=O)Nc2cc(Br)c(C)cc2OC[C@@H]2CNCCO2)cn1`, 8.33 µM (active). On to `CC(C)C[C@@H](N)[C@H](O)C(=O)N[C@H](C(=O)N[C@H](C(=O)N[C@@H](CC(=O)O)C(=O)O)C(C)C)C(C)C`, for which the result was inactive. Same read-out and setting: to `CCOc1cc(/C=C2/C(=O)N(c3ccccc3)N=C2C)cc(Cl)c1OCC(=O)OC` belongs “inactive”. On to `N#Cc1c(NC(=O)c2cccc3ccccc23)sc2c1CCCC2`, for which the AC50 was 0.372 µM (active). On the same count and under the same terms, to `CC(C)CNc1ccnc(NCc2csc(-c3ccccc3)n2)n1` belongs 16.6 µM (active); to `COc1c(OCCCN2CCOCC2)ccc2c3n(c(=NC(=O)c4cnc(N)nc4)nc12)CCN3`, 0.27 µM (active); to `COc1ccc(-c2ccc3c(N4CCOC[C@@H]4C)nc(N4CCOC[C@@H]4C)nc3n2)cc1CO`, 0.209 µM (active). On the same count and under the same terms, the figure for `COc1cccc2cc(-c3nc(C4CCC(C(=O)O)CC4)n4ncnc(N)c34)[nH]c12` (stereo unspecified) is 5.9 µM (active). Consider `COc1ccc2c(c1)CC[C@@H]1[C@@H]2CC[C@]2(C)[C@@H](NCCCCCCN3C(=O)C=CC3=O)CC[C@@H]12`, for which the compound was called inactive. Consider `CC(C)c1cc(C(C)C)c(CC(=O)NS(=O)(=O)Oc2c(C(C)C)cccc2C(C)C)c(C(C)C)c1`, for which the AC50 is 10.5 µM (active). On the same count and under the same terms, the figure for `CC1(C)CCC2=C(O1)c1ccccc1C(=O)C2=O` is 11.8 µM (active); for `Nc1nc(Nc2ccc(S(N)(=O)=O)cc2)nn1C(=O)c1c(F)cccc1F` it is 6.61 µM (active).

Usually viability stands for a read-out of living cells in per cent, often relative to untreated cells. For orientation: AC50 means the concentration giving half of the maximal activity seen.
